Most compounds without a hit are left out; they make up all but 11% or so of the library.
HEK293 tox: HEK 293 cell cytotoxicity; HEK 293 viability, ATP luminescence (CellTiter-Glo), 48-72 h; Potency, µM (series often up to 115 µM), hits mostly inhibitors; hit rate 6.6% among 94,000; AID 1345083; also: nearly all actives have a fitted effect of over 60% in size
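HEK 293 seeded at 250 cells/well receive compound via pintool. After 48 or 72 hr at 37 degree Celsius, 5% CO2 and 95% humidity, CellTiter-Glo is dispensed and luminescence read following 10 min at room temperature.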
NIH3T3 tox: cytotoxic compounds in NIH 3T3 cells | NIH 3T3 viability, CellTiter-Glo ATP luminescence, 48-72 h | Potency, µM (top dose mostly 96.7 µM), usual class: inhibitors | hit rate 4.3% among 94,000; also: nearly all actives have a fitted effect of over 55% in size
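Cytotoxicity was measured by CellTiter-Glo ATP luminescence after 48 or 72 h compound exposure at 37 °C. Mouse NIH 3T3 fibroblasts were seeded at 400 cells/well and dosed by 23 nL pin transfer.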
hNpr1 antagonist: human Npr1 receptor antagonism; hit rate 1.6% among 76,000; P16066; HEK293 hNpr1 GloSensor cGMP, ANP-stimulated luminescence; Potency, µM (titrated, usually from 46.3 µM), actives largely listed as inhibitors; AID 1347048; calls by dose curve; also: nearly all actives have a fitted effect of over 60% in size
Target sequence (P16066 whole entry, looked up): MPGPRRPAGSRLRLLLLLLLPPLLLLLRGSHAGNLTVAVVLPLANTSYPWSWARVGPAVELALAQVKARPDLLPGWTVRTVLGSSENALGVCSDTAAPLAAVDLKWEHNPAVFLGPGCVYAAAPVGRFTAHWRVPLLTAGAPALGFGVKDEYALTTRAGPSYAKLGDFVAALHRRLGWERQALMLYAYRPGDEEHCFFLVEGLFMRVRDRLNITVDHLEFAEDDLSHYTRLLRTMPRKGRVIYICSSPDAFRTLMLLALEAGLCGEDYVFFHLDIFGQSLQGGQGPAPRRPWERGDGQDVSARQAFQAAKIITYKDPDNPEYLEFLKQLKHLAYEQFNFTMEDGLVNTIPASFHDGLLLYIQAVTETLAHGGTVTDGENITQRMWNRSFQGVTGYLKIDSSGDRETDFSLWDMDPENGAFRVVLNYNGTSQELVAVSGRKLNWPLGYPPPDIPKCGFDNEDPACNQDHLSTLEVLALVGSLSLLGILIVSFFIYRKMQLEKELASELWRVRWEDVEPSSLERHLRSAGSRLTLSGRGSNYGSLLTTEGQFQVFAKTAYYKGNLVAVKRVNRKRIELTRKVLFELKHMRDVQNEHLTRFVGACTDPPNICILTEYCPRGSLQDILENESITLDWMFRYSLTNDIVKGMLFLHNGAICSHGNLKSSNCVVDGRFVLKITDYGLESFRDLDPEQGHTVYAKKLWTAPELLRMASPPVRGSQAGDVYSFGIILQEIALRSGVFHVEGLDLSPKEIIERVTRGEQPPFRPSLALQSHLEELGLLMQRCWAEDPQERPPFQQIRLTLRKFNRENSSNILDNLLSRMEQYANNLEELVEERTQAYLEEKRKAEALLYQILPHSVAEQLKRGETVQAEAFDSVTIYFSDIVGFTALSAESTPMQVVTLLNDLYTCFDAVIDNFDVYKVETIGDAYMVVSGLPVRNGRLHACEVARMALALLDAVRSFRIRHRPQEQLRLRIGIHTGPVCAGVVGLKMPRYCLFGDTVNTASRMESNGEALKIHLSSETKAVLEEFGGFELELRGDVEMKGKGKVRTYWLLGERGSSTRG
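HEK293 cells stably expressing human Npr1 and cGMP GloSensor pGS-40F, loaded 2 h with 2% GloSensor reagent, given compound 30 min at room temperature. Luminescence read before and 20 min after 0.1 nM hNppA.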
Luciferase inh: Photinus pyralis luciferase inhibition. P08659. purified P. pyralis luciferase, luminescence, biochemical. hit rate 2.5% among 76,000. Potency, µM (series often up to 115 µM), usual class: inhibitors; also: nearly all actives have a fitted effect of over 65% in size
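Inhibitors were tested against purified firefly luciferase in a biochemical, low-substrate format (both substrates at 10uM) and luminescence measured with a CCD imager.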
Numbers stand for hits; – = inactive; ? = inconclusive; · = not tested or not shown; ! = not confirmed by another sample. Unless noted, calls follow the shape of the dose curve; as a rule, active = well fitted curve in the direction sought with a large enough effect; inconclusive = small, poorly fitted or top-dose-only effect, or another doubt; inactive = no such curve, though single readings can be large; an effect the other way counts as inactive or inconclusive.

SMILES	HEK293 tox	NIH3T3 tox	hNpr1 antagonist	Luciferase inh
O=C(c1cc(F)ccc1F)N1CCCC2(C1)NC(=O)N(Cc1ccc(Cl)cc1)C2=O (centres undefined)	?	–	–	–
Cc1cc(Cn2cc3c4c(cccc42)[C@H](CC(C)C)N[C@H](C(=O)NC(C)C)C3)no1	44.7µM	50.1µM	–	–
Cc1noc2c(NCc3ccncc3)cc(-c3ccc(Cl)cc3)nc12	?	45µM	–	–
Oc1ccccc1CN1CCOC[C@H]1c1ncc(-c2cccc(Cl)c2)[nH]1	89µM	?	–	–
COc1ccc(NC(=O)C2CCN(c3cc(C(F)(F)F)ncn3)CC2)cc1	–	–	?	–
COC(=O)c1ccc2nc(C[C@@H]3C[C@@H](C(C)C)[C@H](CNC(=O)CN(C)C)C=C3C)[nH]c2c1	35µM	?	–	–
O=C(NC1CCCN(c2ccc3nnc(C4CC4)n3n2)C1)c1ccccc1 (centres undefined)	–	–	·	·
Cc1noc(C)c1-c1cc2c(cc(-c3ccccc3)n2C)c(-c2cnn(C)c2)n1	20µM	11µM	–	–
COc1ccc(Nc2ccc3nnc(-c4ccc(C)cn4)n3n2)cc1	71µM	?	–	–
CCN(CC)C(=O)CCc1c(C)nn(-c2ccccc2)c1Oc1ccc(F)cc1F	?	?	–	–
CN1CC(=O)N(c2ccc(Cl)cc2)Cc2c1ncnc2N1CCC(Cc2ccccc2)CC1	32µM	?	–	–
CS(=O)(=O)N1CCCN(C(=O)Cc2ccc(OC(F)(F)F)cc2)c2ccccc21	?	?	–	–
O=C(c1ccccc1Cl)N1CCC2(C1)C(=O)N(CCc1ccccc1)c1ccccc12 (centres undefined)	40µM!	?	–	–
O=C(NCCCc1ccccc1)c1ccc2nc(-c3cccnc3Cl)oc2c1	?	45µM	·	·
O=C(NCc1ccc(Cl)cc1)c1ccc2nnc(-c3cccc(C(F)(F)F)c3)n2c1	14.1µM	?	·	·
COc1ccnc(-c2nnc3ccc(Nc4cc(OC)c(OC)c(OC)c4)nn23)c1	?	50µM	–	–
CC1(CCCCN2CCOCC2)COc2ccc(C(=O)Nc3ccc(Cl)cc3)cc2N1 (centres undefined)	50µM	?	–	?
Cc1cccc(C)c1N1C(C(=O)OC(C)(C)C)=C(O)c2ccccc2S1(=O)=O	?	20µM	·	·
Cc1ccc(OCc2nc(C3CN(C(=O)CCc4nc5ccccc5s4)C3)no2)cc1	?	?	?	–
COc1cc(SC)ccc1C(=O)N[C@H]1CCN2C(=O)[C@@H](CC(C)C)NC(=O)[C@@H]2C1	–	–	–	–
O=C1OCC2(CCN(Cc3cccc(OC(F)(F)F)c3)C2)N1c1ccncc1 (centres undefined)	100µM	?	–	–
O=C(C1CCCN(c2nccc(Nc3ccccc3F)n2)C1)N1CCCC1 (centres undefined)	45µM	32µM	·	·
O=C1NCc2ccccc2CC12CCCCN2Cc1ccccc1 (centres undefined)	–	–	·	·
COc1ccccc1CN1CC[C@@H]2OCC(=O)N(Cc3c[nH]c4ccccc34)[C@H]2CC1	?	?	–	–
COCCN1CCOC2(CCN([S+](=O)([O-])c3ccc(F)cc3F)CC2)C1=O	–	?	–	–
SMILES	HEK293 tox	NIH3T3 tox	hNpr1 antagonist	Luciferase inh
CCCC(C)C(=O)N1CCn2nc(C(=O)Nc3ccccc3)cc2C1 (centres undefined)	35µM	–	–	–
CC(C)=CCC1(CO)CCCN(Cc2[nH]c3ccc(F)cc3c2C)C1 (centres undefined)	20µM	22µM	–	–
CC1=C[C@@H](CNC(=O)C2CC2)[C@H](C(C)C)C[C@H]1Cc1nnc(-c2ccccc2F)o1	63µM	100µM	–	–
COC[C@H]1CCCN1C(=O)[C@@H](C)C1CC[C@@]2(C)CC[C@H](NC(=O)c3cncnc3)[C@@H](C)[C@@H]2[C@H]1O (some centres undefined)	–	–	–	–
COc1ccc(-c2cnc3[nH]cc(CC(=O)N4CCOCC4)c3c2)cn1	?	25.1µM	–	?
COc1ccccc1C(=O)N1CCC2(CC1)COc1ccccc1[S+](=O)([O-])N2	–	–	·	·
CC1Oc2ccc(NC(=O)c3ccc(Cl)cc3)cc2CN(C(C)C)C1=O (centres undefined)	?	40µM	?	–
CN(C)C(=O)c1ccc(-c2ncc3c(n2)OCCN(Cc2ccc(F)cc2F)C3=O)cc1	?	–	–	45µM
Oc1ccccc1-c1cc(C2=CCOCC2)c2cncn2c1	100µM	63µM	–	–
Cc1ccc(C2NC(=O)N(CC(=O)Nc3ccc(Br)c(C)c3)C3=C2C(=O)OC3)cc1 (centres undefined)	?	35µM	?	–
COc1ccc(-c2nnc3ccc(NC(C)C)nn23)nc1	–	50µM	–	–
O=C(NCCc1ccccc1)c1ccc2nnc(C3CC3)n2c1	–	?	·	·
Cn1cc(CN2CCCC(COc3ccccc3C(=O)N3CCCCC3)C2)c2ccccc21 (centres undefined)	?	?	–	–
Cn1nccc1C(=O)N1CC(COc2ccccc2)C2(C1)CN(c1ccccc1)C2 (centres undefined)	?	?	–	–
Cc1ccc(NC(=O)N2CCC(CCNC(=O)c3ccco3)CC2)cc1F	–	?	–	–
Cc1cc(F)ccc1OCC(=O)c1ccc2c(c1)N(C(C)C(=O)NCc1ccc(F)cc1)C(=O)CO2 (centres undefined)	45µM	?	–	–
CC(=O)N1CCCC(C(=O)N2CCCC2c2nc3ccncc3[nH]2)C1 (centres undefined)	–	–	·	·
COc1ccccc1-c1cccc(CN2CCCC(C(=O)NC3CCCC3)C2)c1 (centres undefined)	35µM!	35µM!	·	·
O=C(NCc1cccc(C(F)(F)F)c1)C1CCCN(c2ccnc3ccnn23)C1 (centres undefined)	44.7µM	?	·	·
COc1cccc(-c2cccc(C(=O)N3CCCC3C(=O)NCc3cccs3)c2)c1 (centres undefined)	?	–	·	·
CC(C)(C)c1ccc(NC(=O)O[C@@H]2CO[C@H]3[C@@H]2OC[C@@H]3Nc2nccc(-c3ccc(-c4ccccc4)cc3)n2)cc1	28.2µM	39.8µM	–	–
CC(=O)Nc1ccc(-c2ccc(=O)n3c2[C@@H]2C[C@@H](CN(C(=O)COc4ccccc4)C2)C3)cc1	40µM	–	–	–
Cc1cccc(C)c1NC(=O)CN1C(=O)NC(c2ccccc2Cl)C2=C1COC2=O (centres undefined)	–	–	–	–
Cn1cc(-c2ccnc(N3CCOCC3)c2)c2nc(COc3ccc(Cl)cc3)cn2c1=O	?	28µM	?	?
COc1ccc(NC(=O)c2cnc3c(c2)N(C(=O)Cc2cccc(C(F)(F)F)c2)CCC3)cc1OC	?	?	–	–
CCCC(=O)Nc1cc(-c2cccnc2)nn1-c1ccccc1	–	–	·	·
COCCn1ncc(N2CCCC(CC(=O)Nc3cc(C)ccc3OC)C2)cc1=O (centres undefined)	–	–	–	–
COc1ccccc1CC(=O)N1CCCc2ncc(C(=O)Nc3ccc(OC)c(OC)c3)cc21	?	–	–	–
CCn1ccc2sc(C)c(C(=O)N3CCN(c4ccc(F)cc4)CC3)c2c1=O	?	–	–	–
